Test [1] is described as follows: resazurin metabolic signal in HepG2 cells – cell-based, resazurin fluorescence, 24 h, PK04 Diversity Set, profiling panel (AID 1172). The note with it: HepG2 viability, higher = more signal. (Alamar Blue is a resazurin reagent that responds to reducing activity.)
Test [2] is described as follows: budding yeast growth changes without added modifier – OD600, strain BY4716, 24 h, basal condition, primary screen (AID 1173). The conditions noted are these: S. cerevisiae BY4716 growth, OD600, 24 h; higher = more signal, called active from +8 up or from −8 down.
The nature of test [3]: viability profiling in MM1S myeloma cells – cell-based, resazurin fluorescence, basal, 24 h, PK04 Diversity Set, profiling panel (AID 1174).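 Note: MM1S multiple myeloma cell line.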 The note with it: higher = more signal, called active from +8 up or from −8 down.
For test [4], the target named is Dihydroorotate dehydrogenase (quinone), mitochondrial (Plasmodium falciparum (isolate 3D7)) (UniProt Q08210). In words: inhibition of P. falciparum DHODH – biochemical, C-terminal His tag, absorbance 600 nm, primary screen (AID 1175).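 Note: recombinant parasite enzyme with a five histidine tag at its C terminus.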 The conditions noted are these: PfDHODH enzyme, DCIP absorbance 600 nm; higher = more signal, called active from +8 up or from −8 down.

A short description of test [5]: inhibition of PAO1 biofilm formation – strain PAO1, LB-PBS medium, absorbance 600 nm, primary screen (AID 1176). The note with it: P. aeruginosa PAO1 growth/biofilm, A600, 12 h; higher = more signal.
Test [6] in a line: growth modulation of vineyard yeast isolate – strain RM11-1a, OD600, basal, 24 h, primary screen (AID 1177).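 Note: cultures grown under basal conditions with no added stressor.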 The note with it: S. cerevisiae RM11-1a growth, OD600, 24 h; higher = more signal, called active from +8 up or from −8 down.
Test [7] is described as follows: growth of efflux-deficient E. coli DRC39 – strain DRC39, OD650, 24 h, E. coli filamentation inducers, primary screen (AID 1178).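 Note: growth measured as culture turbidity by optical density at 650 nm.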 The conditions noted are these: E. coli DRC39 acrAB, higher = more signal, called active from +8 up or from −8 down.
A short description of test [8]: growth of efflux-deficient E. coli DRC39 – strain DRC39, OD650, 48 h, E. coli filamentation inducers, primary screen (AID 1179).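 Note: screen aims at cell division blockers that make cells filament.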 The note with it: E. coli DRC39 delta-acrAB growth, higher = more signal, called active from +8 up or from −8 down.
The nature of test [9]: viability profiling in RPMI8226 myeloma cells – cell-based, resazurin fluorescence, basal, 24 h, PK04 Diversity Set, profiling panel (AID 1180).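 Note: RPMI8826 multiple myeloma cell line at 5000 cells per well.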 The conditions noted are these: higher = more signal.
The target in test [10] is E3 ubiquitin-protein ligase XIAP (Homo sapiens) (UniProt P98170). In words: small molecules binding XIAP protein – biophysical, small-molecule microarray, fluorescence 635 nm, primary screen (AID 1181).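 Note: score merges 667 nm emission and signal to noise over triplicate slides.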 The conditions noted are these: higher = more signal.
The subject of test [11] is XIP peptide (Xip251-270) binding. Kind of test: XIP fragment 251-270 binding compounds – biochemical, small-molecule microarray, fluorescence 635/667 nm, 0.1 µg/mL protein, primary screen (AID 1182). The note with it: fluorescent protein binding, 635 nm, higher = more signal, called active from +8 up or from −8 down.
The next test has as its system XIP peptide (Xip251-270). In words: compounds binding XIP fragment 251-270 – biochemical, small-molecule microarray, fluorescence 635/667 nm, 0.5 µg/mL protein, primary screen (AID 1183). The conditions noted are these: fluorescence 635 nm, higher = more signal.
Test [12] can be described thus: blood-stage malaria parasite viability loss – strain 3D7, DAPI fluorescence, 100 nL, primary screen (AID 1184).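 Note: parasites grown inside human red blood cells in medium with human serum.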 The conditions noted are these: P. falciparum 3D7 growth, 3 d, higher = more signal.
Test [13] deals with Homeobox protein Hox-A13 (Mus musculus) (UniProt Q62424). In words: disruptors of Hoxa13 oligonucleotide interaction – biochemical, fluorescence polarization, labeled oligonucleotide, primary screen (AID 1185). The conditions noted are these: Hoxa13:DNA binding, 15 min, higher = more signal, called active from +8 up or from −8 down.
A short description of test [14]: blockers of DNA damage checkpoint Chk1 activation – imaging, HeLa, hydroxyurea, phospho-Chk1 antibody, percent positive cells, primary screen (AID 1186). The conditions noted are these: hydroxyurea-induced phospho-Chk1 immunofluorescence imaging, higher = more signal.
The nature of test [15]: blockers of DNA damage checkpoint Chk1 activation – imaging, HeLa, hydroxyurea, phospho-Chk1 nuclear intensity, primary screen (AID 1187). The conditions noted are these: hydroxyurea-induced phospho-Chk1 immunofluorescence imaging, higher = more signal.

Activity calls are given as the source filed them. Unless noted, the rule behind the calls is not given here.

Sequence of Dihydroorotate dehydrogenase (quinone), mitochondrial (Plasmodium falciparum (isolate 3D7)) (Q08210 whole entry, looked up): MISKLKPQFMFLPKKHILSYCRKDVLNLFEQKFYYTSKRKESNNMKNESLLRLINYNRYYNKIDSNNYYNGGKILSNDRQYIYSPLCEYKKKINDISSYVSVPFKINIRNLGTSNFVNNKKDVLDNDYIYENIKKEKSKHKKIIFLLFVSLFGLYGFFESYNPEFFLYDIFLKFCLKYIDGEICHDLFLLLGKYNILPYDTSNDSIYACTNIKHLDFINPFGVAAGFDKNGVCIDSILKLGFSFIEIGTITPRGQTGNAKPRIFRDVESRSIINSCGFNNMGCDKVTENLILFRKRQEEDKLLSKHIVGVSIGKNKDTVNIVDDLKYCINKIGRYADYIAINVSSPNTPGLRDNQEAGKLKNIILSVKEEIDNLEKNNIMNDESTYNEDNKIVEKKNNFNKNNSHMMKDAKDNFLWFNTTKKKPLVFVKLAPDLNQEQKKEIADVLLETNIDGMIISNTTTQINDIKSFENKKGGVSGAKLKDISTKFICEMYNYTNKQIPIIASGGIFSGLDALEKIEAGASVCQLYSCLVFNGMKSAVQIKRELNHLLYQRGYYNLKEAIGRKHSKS
Sequence of Homeobox protein Hox-A13 (Mus musculus) (Q62424 whole entry, looked up): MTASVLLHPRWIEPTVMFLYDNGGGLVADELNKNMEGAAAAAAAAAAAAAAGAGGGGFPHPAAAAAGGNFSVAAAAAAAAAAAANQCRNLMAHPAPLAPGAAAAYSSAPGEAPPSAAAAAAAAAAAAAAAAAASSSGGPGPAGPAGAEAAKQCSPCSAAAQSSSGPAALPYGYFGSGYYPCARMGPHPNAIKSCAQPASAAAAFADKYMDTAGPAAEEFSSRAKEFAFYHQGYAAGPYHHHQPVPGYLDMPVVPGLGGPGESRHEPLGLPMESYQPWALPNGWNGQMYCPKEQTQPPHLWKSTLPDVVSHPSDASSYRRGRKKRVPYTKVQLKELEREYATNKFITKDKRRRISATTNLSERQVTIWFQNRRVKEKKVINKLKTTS
Sequence of E3 ubiquitin-protein ligase XIAP (Homo sapiens) (P98170 whole entry, looked up, the tested form may be a part): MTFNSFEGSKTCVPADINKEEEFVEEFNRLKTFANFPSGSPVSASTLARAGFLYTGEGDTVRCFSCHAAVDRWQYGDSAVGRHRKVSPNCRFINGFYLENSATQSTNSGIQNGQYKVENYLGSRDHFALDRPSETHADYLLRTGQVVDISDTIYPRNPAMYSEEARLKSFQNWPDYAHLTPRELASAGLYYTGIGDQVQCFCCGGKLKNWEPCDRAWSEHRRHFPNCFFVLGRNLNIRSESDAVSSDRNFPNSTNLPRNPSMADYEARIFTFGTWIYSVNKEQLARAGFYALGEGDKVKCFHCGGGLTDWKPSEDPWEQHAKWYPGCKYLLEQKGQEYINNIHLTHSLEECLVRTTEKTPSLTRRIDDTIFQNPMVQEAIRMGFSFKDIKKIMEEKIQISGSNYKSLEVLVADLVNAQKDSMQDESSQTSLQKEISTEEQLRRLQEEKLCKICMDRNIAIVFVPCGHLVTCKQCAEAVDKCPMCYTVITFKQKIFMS

With `CCCCCN1CC=CC23O[C@@H]4C=CCOC(=O)[C@@H]4[C@H]2C(=O)N(C(C)CO)[C@@H]3C1=O` (some centres undefined), the z-score in [1] is 0.0677; in test [2] it was -0.738 (inactive); in test [3] it was -0.278 (inactive); in test [5] it was 0.77 (inactive); in test [6], -1.16 (inactive); in [7], -0.232 (inactive). In addition, the z-score in test [8] is -0.443 (inactive); in [9] it was 0.003; in test [12], 0.795; in [13], -4.96 (inactive); in test [14], 0.719 (inactive); in test [15], 0.149 (inactive). Further, the composite z-score in [4] is -0.478 (inactive); in test [10], -0.269; in test [11] it was 0.379 (inactive); in the test with XIP peptide (Xip251-270), -0.0756.

For `COC(=O)c1c2oc(c1C(=O)OC)C(=O)NC1(CCCCC1)c1cn(nn1)C[C@H](Cc1ccccc1)NC(=O)N[C@H](CO)CC2`, the z-score was 1.68 in [1]; -0.861 (inactive) in test [2]; 0.911 (inactive) in test [3]; 0.383 (inactive) in test [5]; -0.0499 (inactive) in test [6]; 1.09 (inactive) in [7]. Further, the z-score in [8] was 1.66 (inactive); in test [9] it was 0.456; in [12], 0.196; in [13] it was -4.41 (inactive); in test [14], -0.0736 (inactive); in test [15], -0.183 (inactive). Besides, the composite z-score in [4] was -0.805 (inactive); in test [10], -0.118; in test [11], 0.064 (inactive); in the test with XIP peptide (Xip251-270) it was -0.271.

Consider `COc1ccccc1CN1C(=O)c2ccccc2[C@@H](C(=O)NCc2ccccc2)[C@@H]1c1ccc(CO)cc1`, for which the z-score in [1] is -0.678; in [2], 0.0688 (inactive); in [3], 0.122 (inactive); in test [5] it was -0.0528 (inactive); in test [6] it was -0.0226 (inactive); in test [7] it was -0.236 (inactive). Besides, the z-score is -0.36 (inactive) in [8]; 0.427 in [9]; -1.45 in test [12]; -1.22 (inactive) in [13]; -0.295 (inactive) in test [14]; -0.0433 (inactive) in test [15]. The composite z-score in [4] is 0.942 (inactive); in test [10] it was -0.193; in test [11], 0.737 (inactive); in the test with XIP peptide (Xip251-270), 0.785.

Consider `COC(=O)[C@@]1(Cc2ccccc2)[C@H]2c3cc(C(=O)N4CCCC4)n(Cc4ccc(O)c(OC)c4)c3C[C@H]2CN1C(=O)c1ccccc1`, for which the z-score in test [1] is -1.82; in [2], 1.93 (inactive); in test [3] it was -0.948 (inactive); in test [5], 0.675 (inactive); in [6] it was 1.8 (inactive); in [7] it was -1.12 (inactive). Further, the z-score was -0.697 (inactive) in test [8]; -2.74 in test [9]; -1.32 in test [12]; -4.6 (inactive) in test [13]; 1.13 (inactive) in test [14]; 0.678 (inactive) in [15]. In addition, the composite z-score in test [4] is 0.05 (inactive); in [10], 0.224; in test [11], 0.469 (inactive); in the test with XIP peptide (Xip251-270) it was -0.333.

Turning to `CS(=O)(=O)CCOC(=O)C1=CC(CCCO)=CC(C2CC2)N(Cc2cc3c(cc2Br)OCO3)C=C1C(=O)OCCS(C)(=O)=O` (centres undefined), the z-score in [1] was 0.0423; in test [2] it was -2.22 (inactive); in test [3], -0.134 (inactive); in [5], 0.118 (inactive); in [6] it was 0.37 (inactive); in test [7], 1.17 (inactive). Moreover, the z-score is 0.892 (inactive) in test [8]; -0.0822 in test [9]; -2.58 in [12]; -5.51 (inactive) in test [13]; -1.19 (inactive) in [14]; -0.295 (inactive) in test [15]. Moreover, the composite z-score in test [4] was -1.5 (inactive); in [10] it was 0.448; in test [11], 0.389 (inactive); with XIP peptide (Xip251-270), -0.111.

Turning to `CCOc1cc(C(O)C2C=CC3C(=O)N(c4ccccc4)C(=O)C3N2Nc2ccc(C(C)C)cc2)ccc1O` (centres undefined), the z-score is -1.14 in test [1]; -1.16 (inactive) in test [2]; -0.988 (inactive) in [3]; 0.779 (inactive) in test [5]; 1.68 (inactive) in test [6]; -0.361 (inactive) in test [7]. Further, the z-score in test [8] is -1.34 (inactive); in [9] it was -1.3; in test [12], -0.85; in [13] it was -4.72 (inactive); in test [14], 0.415 (inactive); in [15], 0.241 (inactive). Further, the composite z-score in [4] is 1.15 (inactive); in test [10], 0.0891; in test [11], 0.429 (inactive); in the test on XIP peptide (Xip251-270), 0.828.

Consider `C=C(CCCC)C(=O)CC[C@@H](OC(C)=O)c1ccc(CO)o1`, for which the z-score in test [1] is 0.519; in [2], -12.9 (active); in test [3], 0.292 (inactive); in test [5], 1.27 (inactive); in test [6], -0.944 (inactive); in test [7], 0.435 (inactive). Also, the z-score was 0.339 (inactive) in test [8]; 0.624 in test [9]; -0.201 in test [12]; -3.66 (inactive) in test [13]; 0.593 (inactive) in [14]; 0.245 (inactive) in [15]. Besides, the composite z-score in [4] is -8.56 (active); in test [10], 0.151; in test [11], 0.247 (inactive); in the test on XIP peptide (Xip251-270) it was 0.337.

On to `O=C1N(CCS(=O)(=O)c2ccccc2)c2ccccc2[C@@H]2OC(c3ccc(OCCCO)cc3)=N[C@]12Cc1ccccc1`, for which the z-score in test [1] was 0.292; in test [2], -0.237 (inactive); in test [3], -3.11 (inactive); in test [5], 0.755 (inactive); in test [6], 0.289 (inactive); in test [7] it was 1.11 (inactive). The z-score in [8] was 1.03 (inactive); in test [9], -1.95; in [12], -2.17; in test [13], -1.41 (inactive); in [14] it was -0.522 (inactive); in test [15], -0.825 (inactive). Moreover, the composite z-score in [4] was -1.52 (inactive); in test [10], 0.0999; in [11] it was 0.395 (inactive); with XIP peptide (Xip251-270), 0.639.

Regarding `C=CCC(OC(C)=O)[C@@H]1[C@@H](N(Cc2ccc(-c3ccccc3)cc2)C(=O)Cc2ccc(F)cc2)c2cc(OCCCO)ccc2N1C(=O)c1ccc2ccccc2c1` (some centres undefined), the z-score in test [1] was -0.228; in test [2] it was -0.458 (inactive); in [3], 0.376 (inactive); in [5], 0.0885 (inactive); in test [6], -0.198 (inactive); in test [7], -0.794 (inactive). In addition, the z-score in test [8] is -0.397 (inactive); in [9] it was -0.112; in test [12], -2.17; in test [13], -1.35 (inactive); in [14] it was 0.295 (inactive); in test [15] it was -0.009 (inactive). The composite z-score in [4] was 0.683 (inactive); in test [10], -0.146; in [11] it was -0.568 (inactive); in the test on XIP peptide (Xip251-270), -0.245.

These data come from PubChem BioAssay.
